From PubChem BioAssay (NCI)
The panel holds about 83,000 compounds, 20% with a hit somewhere; the sample as a whole holds those more often.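 Negative percent growth values reflect cell death: -40 means 40% of the cells present at the start died, and -100 means all died.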 Activity calls are given as the source filed them. The calls were made as follows: active = growth percent below 10; inactive = the rest.

These molecules were tested on NCI-H522 lung (assay: NCI-60 one-dose screen, 48 h (100 = growth as untreated, 0 = no growth, -100 = all killed)). Details: 10 µM.

Row | SMILES | growth
1 | CC1(C)CC[C@]2(C(=O)Nc3ccccc3)CC[C@]3(C)C(=CC[C@@H]4[C@@]5(C)CC[C@H](N)C(C)(C)[C@@H]5CC[C@]43C)[C@H]2C1 | 82.9% (inactive)
2 | CC(=C(c1ccc(OCCCN(C)C)cc1)c1ccc(OCCCN(C)C)cc1)c1ccccc1 | -84.6% (active)
3 | C[C@H]1[C@H](C)CC[C@]2(COC(=O)CCC(=O)NCC#CCN3CCNCC3)CC[C@]3(C)C(=CC[C@@H]4[C@@]5(C)CCCNC(C)(C)[C@@H]5CC[C@]43C)[C@H]12 | 59% (inactive)
4 | CCCS(=O)(=O)c1oc(-c2ccc(F)cc2)nc1S(=O)(=O)c1ccc(F)cc1 | -92.9% (active)
5 | CC(=O)NCC1=C(C)C=C2C(=O)[C@](C)(O)C3(CC3)C(C)=C21 | -64.8% (active)
6 | Cc1ccc(NC(=O)c2ccc(-n3c(=O)[nH]c4ccccc4c3=O)cc2)cc1 | 13.8% (inactive)
7 | CC(=C(c1ccc(OCCN2CCCCC2)cc1)c1ccc(OCCN2CCCCC2)cc1)c1ccccc1 | 64.8% (inactive)
8 | CCCCCc1ccc(S(=O)(=O)N(C(C)=O)c2cc(-c3csc(N(C)C(C)=O)n3)ccc2N2CCN(C)CC2)cc1 | 55.5% (inactive)

What follows are molecules tested on A549/ATCC NSCLC in the same assay as above. Details: 10 µM.

Row | SMILES | growth
9 | O=C(NO)c1ccc(Cn2ccc3c(Nc4ccccc4)ncnc32)cc1 | 25.3% (inactive)
10 | N#Cc1ccc(-c2nn(-c3ccc(C(=O)O)cc3)cc2CNc2cccc(Br)c2)cc1 | 55.7% (inactive)
11 | O=C(c1ccc(Cl)cc1)C1[C@H](c2ccccc2Br)[C@@H](c2ccccc2)NC12C(=O)Nc1ccccc12 (stereo not given in full) | 20.4% (inactive)
12 | CC1(C)CC[C@]2(C(=O)Nc3ccccc3)CC[C@]3(C)C(=CC[C@@H]4[C@@]5(C)CC[C@H](N)C(C)(C)[C@@H]5CC[C@]43C)[C@H]2C1 | 74.4% (inactive)
13 | CC(=C(c1ccc(OCCCN(C)C)cc1)c1ccc(OCCCN(C)C)cc1)c1ccccc1 | -73.1% (active)
14 | Cc1ccc(/C=C/C(=O)c2ccc(S(=O)(=O)NCCNc3nc(Nc4ccc(F)cc4)nc(N(C)C)n3)cc2)cc1 | 41.3% (inactive)
15 | COc1ccc(C(=O)Nc2sc3c(c2C#N)CCC(=O)C3)cc1C(F)(F)F | 25.5% (inactive)
16 | COc1ccc2nc(Cl)c(-c3cc(-c4ccccc4)nc(=S)[nH]3)cc2c1 | 93.6% (inactive)
17 | Cc1ccc(-c2cc(C(=O)N=Nc3c(O)[nH]c4ccccc34)c3ccccc3n2)cc1 | 2.51% (active)
18 | C#Cc1ccc(S(=O)(=O)Nc2cccc(-c3csc(NC(C)=O)n3)c2)cc1 | 62.8% (inactive)
19 | CC(C)C1=C[C@@]23CC[C@@H]4[C@](C)(CCC[C@]4(C)C(=O)NCc4ccccc4)[C@H]2C[C@@H]1[C@H]1C(=O)CCC(=O)[C@H]13 | 81.6% (inactive)
20 | COc1ccc(C(=O)NC(=S)N2CCN(c3ncnc4c3cnn4-c3ccccc3)CC2)cc1 | 58.8% (inactive)
21 | C[C@H]1[C@H](C)CC[C@]2(COC(=O)CCC(=O)NCC#CCN3CCNCC3)CC[C@]3(C)C(=CC[C@@H]4[C@@]5(C)CCCNC(C)(C)[C@@H]5CC[C@]43C)[C@H]12 | 51.6% (inactive)
22 | CC[C@@]1(O)C(=O)OCc2c1cc1n(c2=O)Cc2c-1nc1cc(F)c(C)c3c1c2[C@@H](N)CC3 | -57.9% (active)
23 | Cc1cccc2cc(-c3cc(-c4ccccc4)nc(=S)[nH]3)c(Cl)nc12 | 95.9% (inactive)
24 | Cc1ccc(CNC(=O)Cc2ccc3c(c2)CN(C2CCC(=O)NC2=O)C3=O)cc1 (stereo not given) | 10.6% (inactive)
25 | CONC[C@]1(C)C=C2C(=O)[C@](C)(O)C3(CC3)C(C)=C2[C@H]1O | 5.7% (active)
26 | CC1(C)CC[C@]2(C(=O)N3CCOCC3)CC[C@]3(C)C(=CC[C@@H]4[C@@]5(C)CC[C@H](NCO)C(C)(C)[C@@H]5CC[C@]43C)[C@H]2C1 | -85.8% (active)
27 | NS(=O)(=O)c1ccc(N=Nc2c(O)n(CC(=O)Nc3ccccc3Br)c3ccccc23)cc1 | 19.8% (inactive)

Row | SMILES | growth
28 | CNC(=O)c1cccc(N2CCc3c2ccc(NC(=O)Nc2ccc(N4CCN(C)CC4)c(C(F)(F)F)c2)c3F)c1 | -86% (active)
29 | O=C(NCCCCC(c1ccc(F)cc1)c1ccc(F)cc1)NCCCc1cccnc1 | 27.2% (inactive)
30 | CC(=O)Nc1ccc(-c2cn(-c3cccc(C(=O)Nc4ccc(Cl)c(C(F)(F)F)c4)c3)nn2)cn1 | -43.4% (active)
31 | CCCS(=O)(=O)c1oc(-c2ccc(F)cc2)nc1S(=O)(=O)c1ccc(F)cc1 | 82.5% (inactive)
32 | O=C(Cn1nc(-c2ccccc2)ccc1=O)NN1C(=O)c2ccccc2C1=O | 108% (inactive)
33 | CC(=O)NCC1=C(C)C=C2C(=O)[C@](C)(O)C3(CC3)C(C)=C21 | -50.3% (active)
34 | CCN1CCN(Cc2ccc(C(=O)Nc3cccc(-c4cn(-c5ccc6oc(=O)ccc6c5)nn4)c3)cc2C(F)(F)F)CC1 | -100% (active)
35 | CCOP(=O)(OCC)O[C@H]1CCC(=O)[C@@H]2[C@H]1[C@H]1C[C@@H]3[C@@]4(C)CCCC(C)(C(=O)OC)[C@@H]4CC[C@@]23C=C1C(C)C (stereo not given in full) | 49.7% (inactive)
36 | O=C1Nc2ccc(F)cc2/C1=C/c1cccc(OCc2ccccn2)c1 | 77.4% (inactive)
37 | CC1=N/C(=C\c2ccc(N(C)C)cc2)C(=O)N1CCc1ccc(S(N)(=O)=O)cc1 | 93.2% (inactive)
38 | O=C(Nc1ccc(I)cc1F)c1cc(-c2ccc(F)cc2F)ccc1O | 9.86% (active)
39 | C/C(=N\NC(N)=S)c1ccc(Nc2nc(SC(C)C)nc(-c3ccccc3)c2C#N)cc1 | 53.7% (inactive)
40 | COc1ccc2c(c1)N=C(C(=O)O)/C2=C/c1sc(Nc2ccc(O)cc2)nc1O | 96.2% (inactive)
41 | COc1cc(-c2nc3cc(Cl)c(Cl)cc3[nH]2)ccc1OCc1nnc(-c2ccc(Br)cc2)o1 | 19.5% (inactive)
42 | Cc1ccc(NC(=O)c2ccc(-n3c(=O)[nH]c4ccccc4c3=O)cc2)cc1 | 113% (inactive)
43 | CC(=C(c1ccc(OCCN2CCCCC2)cc1)c1ccc(OCCN2CCCCC2)cc1)c1ccccc1 | 33.3% (inactive)
44 | CCCCCc1ccc(S(=O)(=O)N(C(C)=O)c2cc(-c3csc(N(C)C(C)=O)n3)ccc2N2CCN(C)CC2)cc1 | 40.1% (inactive)
45 | COc1cc2c3c(n(CCCNC(C)C)c(=O)c2cc1OC)-c1nc2c(cc1C3=O)OCO2 | -62.8% (active)
